The values below come from PubChem BioAssay (NCATS).

Results filed as inconclusive are left out. Activity calls are given as the source filed them. Calls follow the shape of the dose curve; as a rule, active = well fitted cell-killing curve with a large enough effect; inconclusive = small, poorly fitted or top-dose-only effect, or effect the other way; inactive = no such curve, though single readings can be large or run the other way.
Potency is read from the fitted curve at half-maximal effect.

A short description of this assay: Viability qHTS for spleen associated tyrosine kinase inhibitor (SYKi) drug resistant MV4-11 cells (AID 1963824). Also: nearly all actives have a fitted effect of over 35% in size. The conditions noted are these: SYKi-resistant MV4-11 viability, CellTiter-Glo, 72 h; series mostly up to 45 µM. The method, boiled down:
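SYK inhibitor-resistant MV4-11 AML cells, 500 per well, added to predispensed compounds and incubated 72 hr at 37 C, 5% CO2. Viability measured by CellTiter-Glo luminescence after 10 min at room temperature.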
(In general: In qHTS, concentration-response curves come from the screen itself.)
Turning to `C/C=C(\C)C(=O)OC[C@H]1O[C@H](O[C@H]2O[C@H](CO)[C@@H](OC(=O)/C(C)=C/C)[C@H](O)[C@H]2O[C@@H]2O[C@H](CO)[C@@H](O)[C@H](O)[C@H]2O)[C@H](O[C@@H]2O[C@H](CO)[C@@H](O)[C@H](O)[C@H]2O)[C@@H](O)[C@@H]1O`, the viability, % of control was 92.1% [at 9.25 µM] (inactive).

For the compound `CC(C)CC(=O)OC1OC=C(CO[C@@H]2O[C@H](CO)[C@@H](O)[C@H](O)[C@H]2O)C2CC(O)C(O)(CO)C12` (some centres undefined), the Potency entry is “inactive”.

For `COC1C=C(C)C(O)(CO)C2(C)CCCC(C)(C)C12` (centres undefined), the Potency result was “inactive”.

With `Cc1nnc(-c2sc(NC(=O)[C@H](C(C)C)n3c(=O)[nH]c4ccccc4c3=O)nc2C)o1`, the Potency result was “inactive”.

Turning to `CCCNCCOc1ccc(NC(=O)c2c[nH]c3c2C(=O)CCC3)cc1F`, the Potency was 2910 nM (active).

`O=C(Nc1cccc([N+](=O)[O-])c1)c1cccc(S(=O)(=O)N2CCCCCC2)c1`: the Potency is 6510 nM (active).

Turning to `CC1(C)CC[C@]2(C(=O)O[C@@H]3O[C@H](CO)[C@@H](O)[C@H](O)[C@H]3O)CC[C@]3(C)C(=CCC4[C@@]5(C)CC[C@H](O[C@@H]6O[C@H](C(=O)O)[C@H](O)[C@H](O)[C@H]6O)C(C)(C)C5CC[C@]43C)[C@@H]2C1` (some centres undefined), the Potency was 4850 nM (active).

Turning to `C/C1=C\[C@@H](C)C[C@@H](C)[C@@H](Cc2cnco2)OC(=O)/C(C)=C/[C@@H](C)C[C@@H](C)[C@@H](Cc2cnco2)OC1=O`, the Potency was 502 nM (active).

As for `C/C=C(\C)C(=O)O[C@H]1C=C(CO)C(=O)[C@H](OC(C)=O)[C@H]1C(C)C`, the Potency is 1800 nM (active).
